This passage reports growth inhibition results from PubChem BioAssay (NCI).

“And” between values parts separate entries of the source, which are not always exact repeats. Equal entries are not always repeated. About 79,000 compounds went through this panel and 15% of them were active in at least one assay; those are over-represented in the sample as a whole. Values without a mark were called inactive. The source made the active and inactive calls. No stated cut-off is given here; in the data, active means growth inhibition above about 70%; inactive means the rest.

Assay [1] is described as follows: NCI Yeast Anticancer Drug Screen. Data for the mec2-1 strain (AID 157). Conditions: S. cerevisiae mec2-1 strain, hits give high values. The method, boiled down: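 Test agents were screened against the mec2-1 yeast strain, with defined DNA repair or cell cycle alteration. Growth was scored as inhibition against vehicle-only controls.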
Assay [2] in a line: NCI Yeast Anticancer Drug Screen. Data for the sgs1 mgt1 strain (AID 161).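 Further: 0% = growth of cultures given vehicle only.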 Conditions: S. cerevisiae sgs1 mgt1 strain, hits give high values. A digest of the protocol: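 Mutant yeast exposed to compound; growth scored against vehicle-only wells.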
Assay [3] is described as follows: NCI Yeast Anticancer Drug Screen. Data for the cln2 rad14 strain (AID 165).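 Further: 0% = growth equal to vehicle treated cultures.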 Conditions: S. cerevisiae cln2 rad14 strain, hits give high values. A digest of the protocol: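 Growth of compound-exposed yeast (cln2 rad14 genotype) measured and expressed as inhibition relative to vehicle.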
Assay [4] is described as follows: NCI Yeast Anticancer Drug Screen. Data for the bub3 strain (AID 167). Conditions: S. cerevisiae bub3 mutant strain, hits give high values. The method, boiled down: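 Inhibition values come from growth of compound-treated mutant yeast normalised to vehicle-treated controls.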
A short description of assay [5]: NCI Yeast Anticancer Drug Screen. Data for the mlh1 rad18 strain (AID 175). Conditions: S. cerevisiae mlh1 rad18 strain growth inhibition, hits give high values. The method, boiled down: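 In this whole-cell yeast screen, a strain with altered DNA damage repair is challenged with compound, and its growth is measured against matched vehicle-treated controls.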
The nature of assay [6]: NCI Yeast Anticancer Drug Screen. Data for the rad50 strain (AID 155).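 Further: 0% = growth of vehicle-only cultures of the same strain.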 Conditions: S. cerevisiae rad50 strain growth inhibition, hits give high values. A digest of the protocol:
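A DNA repair-deficient yeast mutant serves as the test organism; compound-induced growth inhibition is calculated against vehicle-treated cells.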

The mark [7] stands for this setting: at 5.0 µM (retest, dose inferred, filed as 0.5).
The mark [8] stands for this setting: at 50.0 µM (retest, dose inferred, filed as 5.0).

As to `C(CCCCCN1CCCCC1)CCCCN1CCCCC1`, the growth inhibition in assay [1] (setting [7]) is -20%; in assay [1] (setting [8]) it was -8%; in assay [1] (at 50.0 µM), 5.4%; in assay [2] (setting [7]) it was 3%; in assay [2] (setting [8]) it was -14%; in assay [2] (at 50.0 µM), 7.2%. For the same compound, the growth inhibition in assay [3] (setting [7]) was 3%; in assay [3] (setting [8]), 6%; in assay [3] (at 50.0 µM) it was 6.75%; in assay [4] (setting [7]), -11%; in assay [4] (setting [8]), -18%; in assay [4] (at 50.0 µM), -27.2%. For the same compound, the growth inhibition in assay [5] (setting [7]) is -1%; in assay [5] (setting [8]), 10%; in assay [5] (at 50.0 µM), 6.85%.
Regarding `CCOC(=O)CN1CCC(C(=O)CC2(O)C3(Cl)C4(Cl)C5(Cl)C(Cl)(Cl)C6(Cl)C4(Cl)C2(Cl)C6(Cl)C53Cl)CC1` (configuration not stated), the growth inhibition in assay [1] (setting [7]) is 2%; in assay [1] (setting [8]), 99% (active); in assay [1] (at 50.0 µM), 99.2% (active); in assay [2] (setting [7]), 51%; in assay [2] (setting [8]), 99% (active); in assay [2] (at 50.0 µM), 50.5%. Moreover, the growth inhibition in assay [3] (setting [7]) was 58%; in assay [3] (setting [8]) it was 98% (active); in assay [3] (at 50.0 µM) it was 98.5% (active); in assay [4] (setting [7]), 20%; in assay [4] (setting [8]) it was 98% (active); in assay [4] (at 50.0 µM) it was 99.1% (active). The growth inhibition is 62% in assay [5] (setting [7]), 99% (active) in assay [5] (setting [8]) and 98.8% (active) in assay [5] (at 50.0 µM).
For `CN(C)C(=S)/N=c1\ss/c(=N\C(=S)N(C)C)n1-c1ccc(Cl)cc1`, the growth inhibition in assay [1] (setting [7]) is 14%; in assay [1] (setting [8]), -7%; in assay [1] (at 50.0 µM) it was 92.1% (active); in assay [2] (setting [7]), 7%; in assay [2] (setting [8]) it was 13%; in assay [2] (at 50.0 µM), 95.7% (active). The growth inhibition in assay [3] (setting [7]) is 5%; in assay [3] (setting [8]) it was -10%; in assay [3] (at 50.0 µM), 72.3% (active); in assay [4] (setting [7]), 3%; in assay [4] (setting [8]) it was -2%; in assay [4] (at 50.0 µM) it was 90% (active). In addition, the growth inhibition was 8% in assay [5] (setting [7]), 29% in assay [5] (setting [8]) and 96.2% (active) in assay [5] (at 50.0 µM).
For the compound `OCC(O)C(O)C(O)CO` (configuration not stated), the growth inhibition in assay [6] (at 50.0 µM) was -5.35% and 10.4% and 7.75%; in assay [1] (at 50.0 µM) it was -8.1% and 4.3% and 14%; in assay [2] (at 50.0 µM), -16% and 7.05% and 14.4%; in assay [3] (at 50.0 µM), 4.25% and 2.85% and 13.9%; in assay [4] (at 50.0 µM) it was -45.7% and -5.45% and 0.05%; in assay [5] (at 50.0 µM), -8.35% and -4.45% and 10%.
On to `CCOC(=O)CCC(N)C(=O)OCC` (configuration not stated), for which the growth inhibition in assay [6] (at 50.0 µM) is 20.8% and 1.45% and -26.1%; in assay [1] (at 50.0 µM), -4.05% and -5.05% and -0.15%; in assay [2] (at 50.0 µM), 8.4% and -2% and -19.9%; in assay [3] (at 50.0 µM), 5.9% and -29.1% and -40.6%; in assay [4] (at 50.0 µM) it was 1.45% and 7.05% and -8.7%; in assay [5] (at 50.0 µM), 10.9% and 23.9% and -16.1%.
For the compound `O=[N+]([O-])c1ccc2c(c1)N([O-])C1(CCCCC1)[N+]2=O`, the growth inhibition in assay [6] (setting [7]) was 25%; in assay [6] (setting [8]), 99% (active); in assay [6] (at 50.0 µM), 89% (active); in assay [1] (setting [7]), 24%; in assay [1] (setting [8]) it was 99% (active); in assay [1] (at 50.0 µM), 92.9% (active). The growth inhibition is 22% in assay [3] (setting [7]); 98% (active) in assay [3] (setting [8]); 88% (active) in assay [3] (at 50.0 µM); 10% in assay [4] (setting [7]); 98% (active) in assay [4] (setting [8]); 91.1% (active) in assay [4] (at 50.0 µM). Besides, the growth inhibition was 37% in assay [5] (setting [7]), 99% (active) in assay [5] (setting [8]) and 88.4% (active) in assay [5] (at 50.0 µM).
Consider `COc1cc2cnc(-c3ccccc3)cc2cc1OC`, for which the growth inhibition in assay [6] (setting [7]) is 14%; in assay [6] (setting [8]), 71% (active); in assay [6] (at 50.0 µM) it was 43.5%; in assay [2] (setting [7]), 5%; in assay [2] (setting [8]), 63%; in assay [2] (at 50.0 µM), 13.9%. Besides, the growth inhibition in assay [3] (setting [7]) was -15%; in assay [3] (setting [8]) it was 99% (active); in assay [3] (at 50.0 µM), 26.9%; in assay [4] (setting [7]) it was 48%; in assay [4] (setting [8]), 99% (active); in assay [4] (at 50.0 µM), 81.3% (active). The growth inhibition in assay [5] (setting [7]) was 13%; in assay [5] (setting [8]) it was 86% (active); in assay [5] (at 50.0 µM), 19.2%.
With `CCCn1c2ccccc2c2ccc3c(c21)C(=O)C=CC3=O`, the growth inhibition in assay [1] (setting [7]) is 27%; in assay [1] (setting [8]), 80% (active); in assay [1] (at 50.0 µM), 61.9%; in assay [2] (setting [7]) it was 37%; in assay [2] (setting [8]), 73% (active); in assay [2] (at 50.0 µM) it was 70.7% (active). Further, the growth inhibition in assay [3] (setting [7]) is 18%; in assay [3] (setting [8]), 35%; in assay [3] (at 50.0 µM) it was 56.3%; in assay [4] (setting [7]), 37%; in assay [4] (setting [8]) it was 80% (active); in assay [4] (at 50.0 µM), 65%. Moreover, the figures for the growth inhibition in assay [5] (setting [7]), in assay [5] (setting [8]) and in assay [5] (at 50.0 µM) were 42%, 77% (active) and 62.7%, respectively.
Take `CCOc1ccc(/C=N\NC(=O)c2ccco2)cc1OCC`: the growth inhibition in assay [6] (setting [7]) was -6%; in assay [6] (setting [8]), 4%; in assay [6] (at 50.0 µM), 59.8%; in assay [2] (setting [7]) it was -3%; in assay [2] (setting [8]) it was 11%; in assay [2] (at 50.0 µM), 47.7%. Further, the growth inhibition in assay [3] (setting [7]) was -23%; in assay [3] (setting [8]), -22%; in assay [3] (at 50.0 µM), 67%; in assay [4] (setting [7]), -11%; in assay [4] (setting [8]), -22%; in assay [4] (at 50.0 µM), 92.6% (active). Besides, the growth inhibition was -2% in assay [5] (setting [7]), -12% in assay [5] (setting [8]) and 44.6% in assay [5] (at 50.0 µM).
